Compounds with a hit are over-represented: about 4.1% of the library has one in this group of screens.
Shn3 inh set2 = inhibitors of Schnurri-3 3'UTR reporter in osteoblasts. hit rate 0.52% among 360,000. inhibition, % at 12.5 µM. Clone20 osteoblast Shn3 3'UTR firefly luciferase, 24 h. AID 588674;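 active = mean inhibition of at least 75% with every replicate also reaching 75%; inconclusive = mean inhibition at least 75% but some replicate below; inactive = mean inhibition below 75%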;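 note: 0% = median of neutral control wells and 100% = pilot-screen positive control compound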
TWEAK Fn14 block = inhibitors of TWEAK-Fn14 interaction signaling. TWEAK-stimulated Fn14 reporter cells, luciferase luminescence, 8 h. hit rate 2% among 360,000. inhibition, % at 10 µM; in the data active = inhibition above about 50%
EBV LMP1 NFkB = reduces LMP1-driven NF-kappaB luciferase signal; LMP1-induced NF-kappaB luciferase reporter cells, luminescence; inhibition, % at 12.5 µM; AID 504558; hit rate 0.69% among 350,000; in the data active = inhibition above about 41%; inconclusive = no clear call, values can overlap the other calls;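 note: 0% = neutral control wells and 100% = reference inhibitor control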
TROY signal inh = inhibitors of TROY-dependent NF-kB signaling | hit rate 0.98% among 360,000 | Q293 LMP1-TROYcd NF-kB luciferase reporter, 4 h | inhibition, % at 10 µM;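 active = compounds whose plate-normalised and pattern-corrected inhibition of the luciferase reporter signal at the single screening dose is 50% or more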
Peg3 prom inh = reduces Peg3 promoter-driven luciferase expression in HeLa; HeLa PEG-Prom luciferase reporter, luminescence, overnight; inhibition, % at 20 µM; hit rate 1.7% among 360,000; AID 588405;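 active = inhibition of at least 50% at 20 µM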
MITF TRPM1 inh = inhibitors of MITF-driven TRPM1 promoter in melanoma cells. hit rate 0.83% among 330,000. AID 488899. SK-MEL-5 TRPM1 promoter luciferase, 24 h. inhibition, % at 12.5 µM;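 active = mean inhibition across replicates of 60% or more, whatever share of single replicates reaches that level; inconclusive = some that reach 60%, reason not given; inactive = mean inhibition across replicates below 60%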
* hit, by the source's call; u = inconclusive; x = not tested or not shown.

SMILES | Shn3 inh set2 | TWEAK Fn14 block | EBV LMP1 NFkB | TROY signal inh | Peg3 prom inh | MITF TRPM1 inh
CC(C)(C)c1ccc(NC(=O)c2ccccc2)c([N+](=O)[O-])c1 | -54.5 | 29.9 | -74.7 | 58.0* | -287.1 | -59.8
O=C1NC(Cc2ccc(O)cc2)c2nc3cc(F)c(F)cc3c(=O)n2-c2ncccc21 (centres undefined) | 11.3 | -38.9 | -1.9 | 0.8 | 20.1 | x
c1ccc(Nc2nc(-c3ccccc3)ns2)cc1 | -99.4 | 14.7 | -41.8 | -58.5 | -396.7 | -86.3
N#C/C(=C/c1ccc(N2CCCCCC2)o1)c1ccc(Cl)cc1 | 96.0* | 1.0 | 29.8 | -9.1 | 97.4* | -18.9
Nc1nc(N)c2cc(S(=O)(=O)c3cccc(C(F)(F)F)c3)ccc2n1 | 85.3* | 18.4 | 1.7 | 22.2 | 22.4 | x
CCCCCCCCCCOC(=O)Cn1c(COc2ccccc2C)[n+](C)c2ccccc21 | u | 91.7* | 18.5 | 52.4* | 106.7* | 4.7
O=c1c2ccccc2cnn1CCOc1ccccc1 | 58.2 | 97.1* | 74.1* | 71.8* | 43.8 | 58.4
CN(C)CCOc1ccc(-c2c(-c3ccccc3)sc3ccccc23)cc1 | 37.0 | -32.4 | -16.9 | 16.3 | 100.2* | 61.0*
CCN1CCN(c2nc(S(=O)(=O)c3ccc(C)cc3)c(Cl)s2)CC1 | 26.4 | 0.1 | -7.3 | 50.6* | 4.7 | 1.1
COc1ccc(NC(=O)c2cccc([N+](=O)[O-])c2)cc1 | -47.1 | -13.3 | 0.5 | -50.1 | -156.4 | -17.9
N#Cc1ccccc1NC(=O)CSc1cn[nH]n1 | -9.9 | 16.4 | 7.4 | 6.0 | -2.5 | 5.0
CCc1nn(CCCC(=O)NCc2ccccc2C)c(=O)c2cc3occc3n12 | 2.0 | -3.2 | 7.9 | 21.0 | 1.2 | -13.0
O=C1C=C(O)CC(c2ccc(Cl)c(Cl)c2)C1 (centres undefined) | -2.6 | 16.2 | 0.9 | -3.6 | 6.4 | -2.3
CC[n+]1ccc(/C=C/c2ccc(N(C)C)cc2)c2ccccc21 | 88.0* | 35.7 | u | 46.8 | 50.0 | 88.3*
O=C(N/N=C/c1cn(-c2ccccc2)nc1-c1ccc(F)cc1)c1ccc(Br)o1 | 13.7 | 52.7* | 12.5 | 12.8 | -71.4 | -10.4
Cc1ccc(OCC(=O)NC2CCSc3ccccc32)cc1 (centres undefined) | 1.3 | -2.2 | -5.8 | 19.4 | -63.1 | -25.6
Cc1nc(Nc2ccccc2)sc1-c1ccccc1 | -53.3 | 38.6 | -32.1 | -16.4 | -227.1 | -55.7
CN(C)S(=O)(=O)c1ccc(C(=O)/C=C/c2cccnc2)cc1 | 63.3 | 4.5 | 2.4 | 8.1 | 100.5* | -3.8
Nc1ccc2nc(-c3ccccc3)sc2c1 | 12.9 | 90.5* | 34.4 | 21.8 | -7.2 | 36.3
C/C(=N\Nc1nc2ccccc2[nH]1)c1ccc(Cl)s1 | -2.6 | 6.3 | 42.9* | -51.1 | -133.1 | 3.0
Cc1ccc(N(C)S(=O)(=O)c2cccc(C(=O)OCC(=O)c3c(N)n(C)c(=O)n(C)c3=O)c2)cc1 | 35.3 | 38.4 | 11.1 | 51.6* | 32.1 | 16.1
CCCCn1c(N)c(-c2nc3ccccc3s2)c2c([N+](=O)[O-])nn(CC)c(=O)c21 | 0.3 | -27.2 | -1.5 | 8.2 | 19.6 | -5.3
CC1(C)SC2c3ccccc3C(=O)N2[C@@H]1C(=O)NCCCN1CCOCC1 (some centres undefined) | -3.5 | -20.2 | 70.6* | -3.5 | 10.3 | -1.3
COc1ccc([C@H]2CC(=O)C=C(c3ccc(Cl)c(F)c3)C2)cc1 | -22.2 | -31.3 | 0.6 | -15.0 | -37.0 | -13.0
COC(=O)[C@@]1(Cc2ccc(F)cc2)[C@H]2c3cc(C(=O)N4CCCC4)n(CCCNc4ncc(C(F)(F)F)cc4Cl)c3C[C@H]2CN1C(=O)c1ccccc1 | -102.8 | 19.4 | 45.4* | 8.1 | 20.3 | 7.8
SMILES | Shn3 inh set2 | TWEAK Fn14 block | EBV LMP1 NFkB | TROY signal inh | Peg3 prom inh | MITF TRPM1 inh
CC(=O)N1CCOc2ccc(S(=O)(=O)Nc3ccc(Cl)cn3)cc21 | -4.0 | 0.9 | 4.3 | 53.6* | 16.8 | 6.6
CCOC(=O)N1CCN(CC(=O)Nc2ccccc2C(=O)Nc2ccccc2)CC1 | -10.3 | -11.3 | -3.3 | 2.9 | 27.4 | 18.1
O=C(/C=C/c1ccc(S(=O)(=O)N2CCOCC2)cc1)OCC(=O)c1ccc([N+](=O)[O-])cc1 | 10.4 | -4.5 | 3.6 | -3.2 | 8.6 | -2.6
C[C@H](CO)N1C[C@H](C)[C@@H](CN(C)C(=O)Nc2ccc(C(F)(F)F)cc2)Oc2ccc(NS(=O)(=O)c3cn(C)cn3)cc2C1=O | -9.2 | 6.4 | -0.2 | -11.1 | -14.4 | 0.0
CCN=c1scc(-c2ccccc2)n1/N=C/c1ccccn1 | 48.9 | 91.7* | 3.7 | 77.4* | -45.0 | -3.2
O=[N+]([O-])c1ccccc1S(=O)(=O)Nc1ccc(-c2ccc3nncn3n2)cc1 | 3.7 | -15.5 | 6.0 | 9.9 | 18.6 | 6.6
COC(=O)c1cc(=O)n(Cc2ccc(F)cc2)c(=Nc2ccccc2)s1 | -1.4 | 32.1 | -3.0 | 3.4 | 54.9* | 20.3
O=C(c1cc(C2CCCCN2C(=O)CCCc2ccccc2)on1)N1CCOCC1 (centres undefined) | 8.5 | 10.5 | x | -2.5 | -6.2 | x
Oc1ccccc1-n1c(-c2ccccc2)ccc1-c1ccccc1 | 7.5 | -0.2 | -2.0 | -41.7 | 57.4* | 5.1
O=[N+]([O-])c1ccccc1N(S(=O)(=O)c1ccccc1)S(=O)(=O)c1ccccc1 | 8.7 | 19.6 | -1.6 | -2.3 | 10.8 | -2.1
COc1cc(-c2cnc3c(NC=O)cc(-c4cccc(NC(C)=O)c4)cn23)cc(OC)c1OC | 20.5 | 60.1* | x | 25.0 | 64.0* | x
CCOC(=O)[C@H]1[C@H]2COc3ccc(Cl)cc3[C@@H]2N2C(=O)CN(Cc3ccc(Cl)cc3)C(=O)[C@@]12C | 17.0 | 11.2 | 3.8 | -5.5 | -0.1 | 5.5
Cc1ccc(Sc2ncnc3onc(C)c23)cc1 | -10.3 | 42.9 | 18.6 | 27.1 | 4.2 | 6.7
CCOC(=O)c1cc([N+](=O)[O-])sc1N | 0.1 | 2.1 | 3.0 | -4.7 | -15.8 | 15.3
Cc1ccc(N2C(=O)N(CC(=O)N3CCOCC3)C(=O)C2C)cc1 (centres undefined) | -12.7 | -10.3 | 0.2 | -4.4 | -13.5 | 5.3
Cc1cccc(-n2c(-c3csc(C)c3C)n[nH]c2=S)c1 | -7.4 | 92.1* | -3.6 | 3.3 | 2.5 | -9.2
Cc1ccc(S(=O)(=O)N2CCN(c3cc4c(cc3[N+](=O)[O-])n(C)c(=O)n4C)CC2)cc1 | 47.4 | 34.9 | 3.9 | 50.6* | 38.9 | 11.8
Cc1sc2ncnc(N3CCC(C(=O)N(C)CC(=O)Nc4ccc(Cl)c(C(F)(F)F)c4)CC3)c2c1C | 79.8 | 51.0* | 10.6 | 58.0* | 64.4* | 7.2
COc1cc2nc(Nc3ccc(C)c(C)c3)nc(N)c2cc1OC | -24.0 | -36.1 | -10.0 | -43.2 | 56.0* | 34.9
NCCOc1ccc(C2CCCCC2)cc1 | -9.5 | 6.1 | -5.0 | 4.9 | -69.9 | -26.6
O=C(O)[C@@H]1CCCN1S(=O)(=O)c1cccc2cccnc12 | 9.8 | 0.6 | -1.5 | -1.5 | -15.7 | 7.9
COc1ccc(C=C2CS(=O)(=O)CC(=Cc3ccc(OC)cc3)C2=O)cc1 | 71.5 | 87.8* | 90.6* | 56.4* | 97.1* | x
O=C(O)c1ccccc1C(=O)OCc1ccccc1 | 8.4 | -5.0 | -2.2 | -10.9 | -27.0 | -7.7
COc1cc(-c2cc(NC(C)=O)c3ncc(-c4cc(OC)c(OC)c(OC)c4)n3c2)cc(OC)c1OC | 9.2 | 50.3* | x | 6.1 | 51.6* | x
CN1C/C(=C\c2ccc(N3CCOCC3)cc2)C(=O)/C(=C/c2ccc(N3CCOCC3)cc2)C1 | 0.4 | 22.9 | -154.0 | 14.5 | -10.1 | 32.0
Cn1c(CSCc2ccc(Cl)c(Cl)c2)nnc1SCC(=O)Nc1nccs1 | 39.1 | 50.7* | 4.5 | 19.6 | 30.5 | 4.5
CC1(C)NC(=O)N(CCCC(=O)Nc2ccc(C(F)(F)F)cc2)C1=O | -1.2 | -12.2 | 19.9 | -7.7 | 6.3 | -3.9

Source: PubChem BioAssay
